PI4K2A block – qHTS for small molecular inhibitors of PI4K2A; purified PI4K2A, ADP-Glo luminescence, 1 h; stronger effect = lower value; 0.13% of 420,000 active; activity change, negative = inhibition, % at 76.9 µM; AID 1346378, 2018; in the data active = activity change below about -50%; inconclusive = mostly about -30% to -49%
Target sequence (Q9BTU6 whole entry, looked up): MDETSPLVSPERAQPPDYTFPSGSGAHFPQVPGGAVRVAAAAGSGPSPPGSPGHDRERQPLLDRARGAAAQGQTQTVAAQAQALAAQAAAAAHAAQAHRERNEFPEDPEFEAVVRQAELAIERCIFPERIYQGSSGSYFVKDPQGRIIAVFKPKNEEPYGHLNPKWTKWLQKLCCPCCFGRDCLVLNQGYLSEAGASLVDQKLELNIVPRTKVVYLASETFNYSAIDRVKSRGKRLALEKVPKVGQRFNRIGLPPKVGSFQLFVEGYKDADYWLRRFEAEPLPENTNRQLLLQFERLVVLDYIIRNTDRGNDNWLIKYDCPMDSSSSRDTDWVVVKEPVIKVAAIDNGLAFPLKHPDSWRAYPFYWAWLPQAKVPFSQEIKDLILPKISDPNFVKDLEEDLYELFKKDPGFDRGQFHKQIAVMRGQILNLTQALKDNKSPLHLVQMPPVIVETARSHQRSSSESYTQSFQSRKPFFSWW
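Compounds are screened against recombinant PI4K2A using PI as substrate and ATP, the latter dispensed at 300 microM. Reactions run one hour at ambient temperature before ADP-Glo detection; full inhibition defined by wells lacking enzyme.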
Tb PGK inh – qHTS Assay to Find Inhibitors of Phosphoglycerate Kinase. 0.043% of 380,000 active. AID 602233, 2012. Potency, µM (doses to about 57.5 µM), hits mostly inhibitors. PGK/GAPDH coupled, Kinase-Glo luminescence, 60 min; note: nearly all actives have a fitted effect of over 60% in size
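Recombinant glycosomal PGK reaction used 1,3-bisphosphoglycerate generated in-well by GAPDH (100nM final) in 100mM TEA pH 7.6, 5mM MgCl2, 0.01% Tween-20. After 60 minutes at room temperature, ATP was read by Kinase-Glo Plus luminescence end-point.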
PI5P4K alpha inh – qHTS for Inhibitors of phosphatidylinositol 5-phosphate 4-kinase (PI5P4K); Phosphatidylinositol 5-phosphate 4-kinase type-2 alpha (Homo sapiens), P48426; PI5P4Kalpha enzyme, ADP-Glo luminescence, 60 min; stronger effect = lower value; max response, %; 1.2% of 330,000 active; active = max response of -50% or lower; inconclusive = between -30% and -50%; inactive = -30% or higher; note: value at the top dose of about 77 µM
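Enzyme plus substrate dispensed, test compounds pinned in, then ATP (5 microM final) added. After 60 min at RT, ADP-Glo reagent 1 for 45 min and reagent 2 for 30 min preceded luminescence imaging.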
Pin1 inh – qHTS Assay to Find Inhibitors of Pin1. Pin1 FP peptide displacement, HiFluor488, 10 min. AID 504891, 2011. Peptidyl-prolyl cis-trans isomerase NIMA-interacting 1 (Homo sapiens), Q13526. Potency, µM (series often up to 115 µM), hits mostly inhibitors. 0.009% of 390,000 active; active = well fitted inhibition curve with a large enough effect in the polarisation, with a control signal flat, not every such curve was filed as active; inconclusive = small, poorly fitted or top-dose-only effect, or effect the other way, or a change in a side signal; inactive = no such curve, though single readings can be large or run the other way; the % refers to the polarisation
Tb PFK inh – qHTS Assay to Find Inhibitors of T. brucei phosphofructokinase; Potency, µM (titrated, usually from 57.5 µM), hits mostly inhibitors; 0.17% of 330,000 active; T. brucei PFK, ADP-Glo luminescence; note: nearly all actives have a fitted effect of over 60% in size
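1.25 nM PFK with 0.5 mM F6P and 0.1 mM ATP in 0.1 M TEA pH 8.0, 5 mM MgCl2, incubated 45 min at room temperature; ADP measured by ADP-Glo luminescence; compounds titrated up to 57 uM.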
ADP-Glo counter – qHTS for Inhibitors of PI5P4K: ADP-Glo counter assay; shares compounds with PI5P4K alpha inh; ADP-Glo detection counter-screen, luciferase luminescence, no enzyme; Potency, µM (highest dose often 76.9 µM), usual class: inhibitors; 1,100 tested, under 10 active
Of the large screens only hits and unclear results are named; the others gave an inactive call (follow-up assays come after a bar, where shown). The full list was thinned out, with hits kept by preference. Unless noted, calls come from the whole dose curve; as a rule, active = well fitted curve in the direction sought with a large enough effect; inconclusive = small, poorly fitted or top-dose-only effect, or another doubt; inactive = no such curve, though single readings can be large; an effect the other way counts as inactive or inconclusive.

COc1ccc(NS(=O)(=O)c2ccc3c(c2)CCC(=O)N3)cc1	none (no result: PI4K2A block, Tb PGK inh, PI5P4K alpha inh, Tb PFK inh)
O=C(CSc1nc2scc(-c3ccco3)c2c(=O)n1-c1ccccc1)N1CCOCC1	none (no result: PI5P4K alpha inh)
Cc1ccc(C)c(C2=NNC(=NCc3ccccc3)SC2)c1	PI5P4K alpha inh -65 | ADP-Glo counter inactive
Cc1ccc(-c2cc3c(n2-c2ccc(C(=O)O)cc2)CCCC3=O)cc1	PI5P4K alpha inh -78 | ADP-Glo counter inactive
c1ccc(Nc2nc(NCc3ccco3)c3ccccc3n2)cc1	none
COc1ccc(C)cc1NC(=O)CSc1nc2scc(C)c2c(=O)[nH]1	none
CC(C)C(=O)Nc1nnc(CCc2ccccc2)s1	PI5P4K alpha inh -51 | ADP-Glo counter inactive
Cc1ccccc1-n1c(C)cc(/C=C2/C(=N)N3C(c4ccccc4)=CSC3=NC2=O)c1C	Pin1 inh inconclusive
COc1cc(/C=C2/C(=N)N3C(=NC2=O)SN=C3S(C)(=O)=O)ccc1OS(=O)(=O)c1ccccc1	none (no result: PI4K2A block, Tb PGK inh, PI5P4K alpha inh, Pin1 inh)
CC1=CC2=NC(=O)/C(=C\c3cc(C)n(-c4ccc(F)cc4)c3C)C(=N)N2O1	none
COc1ccccc1NC(=O)CSc1sc2c(O)cc(=O)[nH]c2c1C#N	PI5P4K alpha inh -66, Pin1 inh inconclusive | ADP-Glo counter inactive
c1ccc(-c2cccc(CNc3nc(-c4ccccn4)nnc3-c3ccccc3)c2)cc1	none (no result: Tb PGK inh, PI5P4K alpha inh, Pin1 inh, Tb PFK inh)
COc1ccc(-n2c(SC)nc(O)c(Cc3ccccc3)c2=O)cc1	none (no result: PI5P4K alpha inh)
COc1cc(Br)cc(CNc2ccc(F)c([N+](=O)[O-])c2)c1O	Pin1 inh inconclusive, Tb PFK inh inconclusive | ADP-Glo counter inactive
Cc1cccc(-n2c(=S)[nH]c3sc4c(c3c2=O)CCc2ccccc2-4)c1	PI5P4K alpha inh -77 | ADP-Glo counter inactive
COc1ccc(OC)c([N+](=O)[O-])c1C(N)=O	Tb PGK inh inconclusive, PI5P4K alpha inh -65, Pin1 inh inconclusive | ADP-Glo counter inactive
CCOc1ccccc1-n1c(SCC(=O)Nc2ccccc2C(=O)O)nc2ccccc2c1=O	PI5P4K alpha inh -58 | ADP-Glo counter inactive
CC(C)N1CCCCC(NC(=O)c2cccc(F)c2)C1=O (stereo not drawn)	none (no result: Tb PGK inh, PI5P4K alpha inh, Pin1 inh, Tb PFK inh)
O=C(O)c1ccc(NC2=C(Cl)C(=O)c3ccccc3C2=O)cc1	Pin1 inh inconclusive, Tb PFK inh inconclusive
CCN(CC)C(=O)CC[C@H]1CC[C@]2(CCCN(C(=O)C(C)(C)C)C2)O1	none (no result: Tb PGK inh, PI5P4K alpha inh, Pin1 inh, Tb PFK inh)
COc1cc(/C=C2\C(=N)N3N=C(S(C)(=O)=O)SC3=NC2=O)ccc1OC(=O)c1cccs1	none
CN(Cc1ccccc1Cl)C(=O)CN1C(=O)C2(OCCCO2)c2ccccc21	none (no result: Tb PGK inh, PI5P4K alpha inh, Pin1 inh, Tb PFK inh)
CSc1nc2c(c(=O)[nH]1)C(c1cccs1)C1=C(CCCC1=O)N2 (stereo not drawn)	PI5P4K alpha inh -70, Pin1 inh inconclusive | ADP-Glo counter inactive
Cc1cccc(Nc2nc(NCc3ccco3)c3ccccc3n2)c1	Pin1 inh inconclusive (no result: PI5P4K alpha inh) | ADP-Glo counter inactive
c1ccc(Cn2c(SCc3cn4cccnc4n3)nnc2-c2ccco2)cc1	none
COc1ccc(Cl)cc1NC(=O)CSc1nc2sccc2c(=O)[nH]1	PI5P4K alpha inh -53 | ADP-Glo counter inactive
CC(C)C(=O)Nc1nnc(NC(=S)Nc2ccccc2)s1	PI5P4K alpha inh -56 | ADP-Glo counter inactive
COc1ccc(NC(=O)CSc2sc3c(O)cc(=O)[nH]c3c2C#N)c(OC)c1	PI5P4K alpha inh -65, Pin1 inh inconclusive, Tb PFK inh inconclusive | ADP-Glo counter inactive
COc1cccc(CN(C)Cc2cc(=O)oc3c(C)c(C)ccc23)c1	none
CCCc1nnc(NC(=S)Nc2ccccc2)s1	none
O=C1N(CCCO)CCC12CCCCC2	none (no result: Tb PGK inh, PI5P4K alpha inh, Pin1 inh, Tb PFK inh)
Cc1occc1-c1nnc(SCC(=O)Nc2ccccn2)n1-c1ccccc1	none (no result: Tb PGK inh, PI5P4K alpha inh, Pin1 inh, Tb PFK inh)
COc1ccc(NC(C)=O)c([N+](=O)[O-])c1[N+](=O)[O-]	none (no result: Tb PFK inh)
